Laboratory results: PubChem BioAssay AID1159580 (chemical genetic matrix, 2015)
Out of some 5,500 compounds screened, about 2,000 (36%) were called active. Not shown: some 18% with an inconclusive outcome. Rule as the data show it: active = normalized growth mostly below about 0.91 (no sharp cut-off); inconclusive = no clear call, values can overlap the other calls; inactive = mostly above about 0.92. The list shows a part of the results.

Experiment: chemical genetic growth profiling, strain panel (AID 1159580);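 also: tested at 20 µM; growth read once vehicle control cultures reached saturation at 30 °C; 1 = growth at the plate median or of vehicle wells; lower values mean less growth of the strain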
Conditions: S. cerevisiae deletion strains, growth OD
[1] = locus YJL095W, strain BCK1, active compounds read low
[2] = locus YMR307W, strain GAS1, active compounds read low
[3] = locus YNL153C, strain GIM3, active compounds read low

Measured: normalized growth

O=c1cc(-c2ccccc2)oc2cccc(O)c12
active: locus YBR023C, strain chs3, active compounds read low 0.892 | locus YBR279W, strain paf1, active compounds read low 0.931 | locus YDR137W, strain rgp1, active compounds read low 0.716 | locus YDR195W, strain ref2 1.37 [resistant] | locus YDR392W, strain spt3, active compounds read low 0.605 | locus YER155C, strain BEM2 (second series), active compounds read low 0.506 | locus YGL253W, strain hxk2, active compounds read low 0.859 | locus YHR142W, strain chs7, active compounds read low 0.765 | locus YJL164C, strain tpk1, active compounds read low 0.902 | locus YKL160W, strain elf1, active compounds read low 0.872 | locus YLR221C, strain rsa3, active compounds read low 0.883 | locus YLR262C, strain YPT6 (second series), active compounds read low 0.78 | locus YLR320W, strain mms22, active compounds read low 0.774 | locus YMR058W, strain fet3, active compounds read low 0.888 | locus YNL071W, strain lat1, active compounds read low 0.62 | locus YNL248C, strain rpa49, active compounds read low 0.755 | locus YOR083W, strain WHI5, active compounds read low 0.886 | locus YOR270C, strain vph1, active compounds read low 0.66 | locus YPL051W, strain arl3, active compounds read low 0.853 | locus YPL078C, strain atp4, active compounds read low 0.807
inactive: locus YAL021C, strain ccr4, active compounds read low 0.95 | locus YAL026C, strain drs2, active compounds read low 0.93 | locus YAL030W, strain snc1, active compounds read low 0.972 | locus YBL061C, strain skt5, active compounds read low 0.938 | locus YBR009C, strain hhf1, active compounds read low 0.969 | locus YBR171W, strain sec66, active compounds read low 0.952 | locus YBR231C, strain swc5, active compounds read low 0.943 | locus YCL011C, strain gbp2, active compounds read low 0.967 | locus YCL016C, strain dcc1, active compounds read low 0.938 | locus YCL061C, strain MRC1, active compounds read low 0.969 | locus YCL069W, strain vba3, active compounds read low 0.959 | locus YCR088W, strain abp1, active compounds read low 0.972 | locus YDL005C, strain med2, active compounds read low 0.994 | locus YDL040C, strain nat1, active compounds read low 0.961 | locus YDR001C, strain nth1, active compounds read low 0.961 | locus YDR069C, strain doa4, active compounds read low 0.985 | locus YDR159W, strain sac3, active compounds read low 1.03 | locus YDR297W, strain sur2, active compounds read low 0.977 | locus YDR334W, strain swr1, active compounds read low 0.964 | locus YDR335W, strain msn5, active compounds read low 0.968 | locus YEL003W, strain gim4, active compounds read low 0.981 | locus YEL037C, strain rad23, active compounds read low 0.959 | locus YEL061C, strain CIN8 (second series), active compounds read low 0.963 | locus YER015W, strain faa2, active compounds read low 0.969 | locus YER016W, strain bim1, active compounds read low 0.974 | locus YER111C, strain swi4, active compounds read low 0.985 | locus YFR010W, strain ubp6, active compounds read low 0.959 | locus YGL167C, strain pmr1, active compounds read low 0.969 | locus YGL173C, strain kem1, active compounds read low 0.946 | locus YGL227W, strain vid30, active compounds read low 0.977 | locus YGL240W, strain doc1, active compounds read low 0.924 | locus YHR013C, strain ard1, active compounds read low 0.897 | locus YHR027C, strain rpn1, active compounds read low 0.98 | locus YHR030C, strain SLT2, active compounds read low 1.02 | locus YHR079C, strain IRE1, active compounds read low 0.992 | locus YJL092W, strain hpr5, active compounds read low 0.975 | locus YJL095W, strain BCK1 (second series), active compounds read low 0.971 | [1] 0.995 | locus YJL115W, strain asf1, active compounds read low 0.979 | locus YJL129C, strain trk1, active compounds read low 0.912 | locus YJL154C, strain vps35, active compounds read low 0.981 | locus YJL166W, strain qcr8, active compounds read low 0.908 | locus YJL187C, strain SWE1, active compounds read low 0.966 | locus YJR066W, strain TOR1, active compounds read low 0.923 | locus YKR026C, strain gcn3, active compounds read low 0.969 | locus YKR091W, strain srl3, active compounds read low 0.985 | locus YLL001W, strain dnm1, active compounds read low 0.939 | locus YLL026W, active compounds read low 0.972 | locus YLL041C, strain sdh2, active compounds read low 0.97 | locus YLR027C, strain aat2, active compounds read low 0.934 | locus YLR113W, strain HOG1, active compounds read low 1.03 | locus YLR258W, strain gsy2, active compounds read low 0.961 | locus YLR342W, strain FKS1, active compounds read low 0.984 | locus YLR357W, strain rsc2, active compounds read low 1.01 | locus YLR370C, strain arc18, active compounds read low 0.964 | locus YLR384C, strain iki3, active compounds read low 0.976 | locus YML120C, strain ndi1, active compounds read low 0.917 | locus YMR125W, strain sto1, active compounds read low 1 | locus YMR129W, active compounds read low 0.979 | locus YMR205C, strain PFK2, active compounds read low 0.972 | locus YMR231W, strain pep5, active compounds read low 0.986 | locus YNL183C, strain NPR1, active compounds read low 0.943 | locus YNL209W, strain ssb2, active compounds read low 0.978 | locus YNL322C, strain KRE1 (second series), active compounds read low 0.996 | locus YNR049C, strain mso1, active compounds read low 0.965 | locus YOR001W, strain rrp6, active compounds read low 0.911 | locus YOR070C, strain gyp1, active compounds read low 0.937 | locus YOR080W, strain dia2, active compounds read low 0.982 | locus YOR106W, strain vam3, active compounds read low 0.923 | locus YOR231W, strain MKK1, active compounds read low 1.01 | locus YOR265W, strain rbl2, active compounds read low 0.954 | locus YOR290C, strain snf2, active compounds read low 0.873 | locus YPL106C, strain sse1, active compounds read low 0.973 | locus YPL240C, strain hsp82, active compounds read low 0.974 | locus YPL256C, strain CLN2, active compounds read low 1.05

COc1cc2c(cc1O)C(Cc1ccc(O)cc1)N(C)CC2 (stereo not given)
inactive: locus YAL013W, strain DEP1, active compounds read low 1.01 | locus YBR021W, strain FUR4, active compounds read low 1.02 | locus YBR229C, strain ROT2, active compounds read low 1.02 | locus YCL029C, strain bik1, active compounds read low 1 | locus YDL035C, strain GPR1, active compounds read low 1.05 | locus YDL074C, strain BRE1, active compounds read low 1.06 | locus YDL101C, strain DUN1, active compounds read low 1.02 | locus YDL185W, strain tfp1, active compounds read low 1.01 | locus YDL192W, strain arf1, active compounds read low 1.02 | locus YDR101C, strain arx1, active compounds read low 1.01 | locus YDR162C, strain NBP2, active compounds read low 1.05 | locus YDR318W, strain mcm21, active compounds read low 1.01 | locus YDR388W, active compounds read low 1.01 | locus YDR502C, strain sam2, active compounds read low 0.979 | locus YER110C, active compounds read low 0.977 | locus YER155C, strain BEM2, active compounds read low 1.01 | locus YER167W, strain BCK2, active compounds read low 1.02 | locus YGL078C, strain dbp3, active compounds read low 0.984 | locus YGL086W, strain mad1, active compounds read low 1.01 | locus YGL248W, strain PDE1, active compounds read low 1.03 | locus YGR078C, strain PAC10, active compounds read low 1.02 | locus YGR135W, strain pre9, active compounds read low 0.981 | locus YGR252W, strain gcn5, active compounds read low 0.923 | locus YHR079C, strain IRE1 (second series), active compounds read low 0.991 | locus YHR094C, strain hxt1, active compounds read low 0.982 | locus YHR129C, strain ARP1, active compounds read low 1.02 | locus YHR200W, strain rpn10, active compounds read low 0.986 | locus YIL066C, strain RNR3, active compounds read low 1.03 | locus YIL073C, strain SPO22, active compounds read low 0.998 | locus YIL125W, strain kgd1, active compounds read low 1.01 | locus YIR030C, strain dcg1, active compounds read low 1 | [1] 1.03 | locus YJL134W, strain LCB3, active compounds read low 1.02 | locus YJL168C, strain set2, active compounds read low 0.998 | locus YJL187C, strain SWE1 (second series), active compounds read low 1.02 | locus YKL009W, strain mrt4, active compounds read low 1.02 | locus YKL068W, active compounds read low 0.998 | locus YKL085W, strain MDH1 (second series), active compounds read low 1.01 | locus YKL085W, strain MDH1, active compounds read low 1.01 | locus YKL190W, strain CNB1, active compounds read low 1.02 | locus YKR001C, strain vps1, active compounds read low 1.01 | locus YLR039C, strain RIC1, active compounds read low 1.05 | locus YLR058C, strain SHM2, active compounds read low 1.04 | locus YLR102C, strain apc9, active compounds read low 0.977 | locus YLR268W, strain sec22, active compounds read low 1.03 | locus YLR330W, strain CHS5, active compounds read low 1.02 | locus YLR342W, strain FKS1 (second series), active compounds read low 1.07 | locus YLR371W, strain rom2, active compounds read low 1.01 | locus YLR418C, strain cdc73, active compounds read low 1.01 | locus YML016C, strain PPZ1, active compounds read low 1.02 | locus YML032C, strain rad52, active compounds read low 1.01 | locus YML124C, strain tub3, active compounds read low 0.999 | locus YMR078C, strain ctf18, active compounds read low 0.994 | locus YMR223W, strain ubp8, active compounds read low 0.993 | [2] 1.12 | locus YNL067W, strain RPL9B, active compounds read low 1.01 | [3] 1.01 | locus YNL233W, strain BNI4, active compounds read low 1.01 | locus YNL250W, strain rad50, active compounds read low 1 | locus YNL271C, strain bni1, active compounds read low 1.01 | locus YNL298W, strain CLA4, active compounds read low 1.01 | locus YNL307C, strain MCK1, active compounds read low 0.994 | locus YNR052C, strain pop2, active compounds read low 0.982 | locus YOL012C, strain htz1 0.669 | locus YOL147C, strain pex11, active compounds read low 1 | locus YOR061W, strain CKA2, active compounds read low 1.03 | locus YOR069W, strain VPS5, active compounds read low 1.01 | locus YOR136W, strain idh2, active compounds read low 0.972 | locus YOR144C, strain elg1, active compounds read low 0.996 | locus YOR184W, strain ser1, active compounds read low 1.05 | locus YOR316C, strain cot1, active compounds read low 0.989 | locus YPR119W, strain clb2, active compounds read low 0.991 | locus YPR141C, strain kar3, active compounds read low 1.01 | locus YPR163C, strain tif3, active compounds read low 0.998 | locus YPR167C, strain met16, active compounds read low 0.973 | strain wtn01, active compounds read low 1.01

O=c1ccn([C@@H]2O[C@H](COP(=O)(O)OP(=O)(O)O)[C@@H](O)[C@H]2O)c(=O)[nH]1
inactive: locus YAL040C, strain CLN3, active compounds read low 0.981 | locus YCL061C, strain MRC1 (second series), active compounds read low 0.991 | locus YDR363W, strain ESC2, active compounds read low 0.981 | locus YER002W, strain NOP16, active compounds read low 0.995 | locus YGR229C, strain SMI1, active compounds read low 0.972 | locus YJR075W, strain HOC1, active compounds read low 0.976 | [2] 0.985 | [3] 0.983 | locus YNL175C, strain NOP13, active compounds read low 0.988 | locus YNL197C, strain WHI3, active compounds read low 0.967 | locus YNL224C, strain SQS1, active compounds read low 0.992 | locus YNL322C, strain KRE1, active compounds read low 0.971 | locus YOR083W, strain WHI5 (second series), active compounds read low 0.992 | locus YPL241C, strain CIN2, active compounds read low 1
